1 sequence from article PMC7862700, “An all-to-all approach to the identification of sequence-specific readers for epigenetic DNA modifications on cytosine” can be followed below.

Common to all, as to experiment: DAPPL (digital affinity profiling via proximity ligation, sequencing); 10 mM Tris-HCl pH 7.5, 50 mM NaCl, 1 mM DTT, 4% glycerol, room temperature, 30 min; GST-TFs on glutathione beads, 16-mer random dsDNA library, 0.1% formaldehyde crosslink after washing; high values mean tight binding
Holding throughout (conditions): protein: recombinant; tags: N-terminal GST; dsDNA, one strand shown

One test addresses T1, ELK1 (Homo sapiens, UniProt P19419 1-428).
T1 sequence: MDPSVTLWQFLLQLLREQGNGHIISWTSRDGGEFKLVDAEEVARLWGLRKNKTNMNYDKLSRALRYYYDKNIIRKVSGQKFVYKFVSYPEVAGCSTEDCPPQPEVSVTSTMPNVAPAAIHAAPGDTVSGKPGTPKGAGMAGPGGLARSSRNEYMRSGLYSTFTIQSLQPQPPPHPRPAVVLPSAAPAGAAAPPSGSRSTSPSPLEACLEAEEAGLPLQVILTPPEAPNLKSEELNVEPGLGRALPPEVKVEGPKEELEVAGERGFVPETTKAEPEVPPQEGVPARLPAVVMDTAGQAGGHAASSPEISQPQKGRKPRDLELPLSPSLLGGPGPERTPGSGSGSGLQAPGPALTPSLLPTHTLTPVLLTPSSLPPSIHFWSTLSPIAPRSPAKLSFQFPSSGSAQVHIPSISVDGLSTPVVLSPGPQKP
In a few lines: (§1)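 Beads coated with glutathione captured GST-fused human transcription factors that had been expressed in yeast, and the factors were then given DNA barcodes and pooled with a tag-only sample. The pools were incubated with 200 nmole of a random double-stranded 16-mer DNA library in Tris/NaCl/DTT/glycerol buffer for 30 min at room temperature, washed, crosslinked with 0.1% formaldehyde and proximity-ligated with BsaI/T4 ligase at 37 °C for 1 h. PCR amplification and Illumina NextSeq500 sequencing came last. Binding signal is each hexamer's read frequency for a factor divided by its frequency for the tag-only sample.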

The next test has as its target T2, GABPA (Homo sapiens, UniProt Q06546 1-454).
T2 sequence: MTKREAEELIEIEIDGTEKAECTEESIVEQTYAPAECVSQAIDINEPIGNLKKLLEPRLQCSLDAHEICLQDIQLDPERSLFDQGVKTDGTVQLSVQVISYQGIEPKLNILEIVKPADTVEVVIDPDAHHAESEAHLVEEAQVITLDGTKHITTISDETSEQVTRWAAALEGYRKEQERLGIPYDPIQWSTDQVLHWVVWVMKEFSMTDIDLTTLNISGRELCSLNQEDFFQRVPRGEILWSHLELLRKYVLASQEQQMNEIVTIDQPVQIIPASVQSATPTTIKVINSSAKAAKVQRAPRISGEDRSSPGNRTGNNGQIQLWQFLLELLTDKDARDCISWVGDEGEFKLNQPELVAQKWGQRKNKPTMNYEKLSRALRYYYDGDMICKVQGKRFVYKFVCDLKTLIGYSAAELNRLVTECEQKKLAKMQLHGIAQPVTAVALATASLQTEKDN
In a few lines: as §1

Another test deals with T3, ERG (Homo sapiens, UniProt P11308 1-479).
T3 sequence: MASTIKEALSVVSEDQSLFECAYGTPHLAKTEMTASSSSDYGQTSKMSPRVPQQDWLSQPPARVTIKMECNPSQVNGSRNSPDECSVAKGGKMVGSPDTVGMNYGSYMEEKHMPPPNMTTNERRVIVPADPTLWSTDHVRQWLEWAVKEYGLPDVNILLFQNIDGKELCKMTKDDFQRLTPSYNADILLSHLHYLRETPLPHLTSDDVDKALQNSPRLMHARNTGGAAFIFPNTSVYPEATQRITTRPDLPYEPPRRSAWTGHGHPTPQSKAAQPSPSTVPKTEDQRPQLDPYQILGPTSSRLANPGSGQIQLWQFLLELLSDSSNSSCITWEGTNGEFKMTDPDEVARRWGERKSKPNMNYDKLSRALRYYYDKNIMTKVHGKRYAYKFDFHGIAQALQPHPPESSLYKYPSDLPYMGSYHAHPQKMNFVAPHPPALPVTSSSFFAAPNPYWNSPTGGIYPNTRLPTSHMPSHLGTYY
In a few lines: as §1

The target of another test is ELF1 (Homo sapiens, UniProt P32519 1-619). In a few lines: as §1
The target in the next test is T4, EHF (Homo sapiens, UniProt Q9NZC4 1-300).
T4 sequence: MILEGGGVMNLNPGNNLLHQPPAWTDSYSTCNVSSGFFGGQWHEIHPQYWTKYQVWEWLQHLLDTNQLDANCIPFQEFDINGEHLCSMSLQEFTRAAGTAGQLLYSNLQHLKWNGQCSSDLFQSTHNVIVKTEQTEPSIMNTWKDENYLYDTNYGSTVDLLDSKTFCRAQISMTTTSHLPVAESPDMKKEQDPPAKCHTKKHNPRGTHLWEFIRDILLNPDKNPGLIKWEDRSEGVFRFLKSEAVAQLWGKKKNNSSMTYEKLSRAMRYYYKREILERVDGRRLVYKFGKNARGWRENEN
In a few lines: as §1

Another test has as its target SPIB (Homo sapiens, UniProt Q01892 1-262). In a few lines: as §1
In another test the target is T5, ELK3 (Homo sapiens, UniProt P41970 1-407).
T5 sequence: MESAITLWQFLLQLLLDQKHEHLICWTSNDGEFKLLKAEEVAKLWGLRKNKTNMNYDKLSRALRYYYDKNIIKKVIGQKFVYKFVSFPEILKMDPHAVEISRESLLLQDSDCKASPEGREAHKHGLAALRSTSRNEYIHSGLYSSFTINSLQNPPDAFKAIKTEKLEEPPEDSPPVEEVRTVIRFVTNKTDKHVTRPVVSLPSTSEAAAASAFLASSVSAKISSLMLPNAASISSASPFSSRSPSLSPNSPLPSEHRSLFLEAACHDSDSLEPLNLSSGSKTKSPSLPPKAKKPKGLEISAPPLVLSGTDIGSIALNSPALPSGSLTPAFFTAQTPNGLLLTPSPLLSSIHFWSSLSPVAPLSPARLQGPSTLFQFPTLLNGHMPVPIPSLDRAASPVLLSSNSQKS
In a few lines:
as §1

The target of a further test is T6, SPIC (Homo sapiens, UniProt Q8N5J4 1-248).
T6 sequence: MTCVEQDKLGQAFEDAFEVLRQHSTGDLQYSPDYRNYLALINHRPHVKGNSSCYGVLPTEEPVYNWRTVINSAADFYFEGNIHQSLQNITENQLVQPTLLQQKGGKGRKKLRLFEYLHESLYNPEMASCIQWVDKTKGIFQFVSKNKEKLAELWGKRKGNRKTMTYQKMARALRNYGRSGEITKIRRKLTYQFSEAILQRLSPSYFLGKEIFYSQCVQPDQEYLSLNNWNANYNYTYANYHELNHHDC
In a few lines: as §1

In a further test the target is ELF4 (Homo sapiens, UniProt Q99607 1-663). In a few lines:
as §1

Chain of ELF1 (P32519 whole entry): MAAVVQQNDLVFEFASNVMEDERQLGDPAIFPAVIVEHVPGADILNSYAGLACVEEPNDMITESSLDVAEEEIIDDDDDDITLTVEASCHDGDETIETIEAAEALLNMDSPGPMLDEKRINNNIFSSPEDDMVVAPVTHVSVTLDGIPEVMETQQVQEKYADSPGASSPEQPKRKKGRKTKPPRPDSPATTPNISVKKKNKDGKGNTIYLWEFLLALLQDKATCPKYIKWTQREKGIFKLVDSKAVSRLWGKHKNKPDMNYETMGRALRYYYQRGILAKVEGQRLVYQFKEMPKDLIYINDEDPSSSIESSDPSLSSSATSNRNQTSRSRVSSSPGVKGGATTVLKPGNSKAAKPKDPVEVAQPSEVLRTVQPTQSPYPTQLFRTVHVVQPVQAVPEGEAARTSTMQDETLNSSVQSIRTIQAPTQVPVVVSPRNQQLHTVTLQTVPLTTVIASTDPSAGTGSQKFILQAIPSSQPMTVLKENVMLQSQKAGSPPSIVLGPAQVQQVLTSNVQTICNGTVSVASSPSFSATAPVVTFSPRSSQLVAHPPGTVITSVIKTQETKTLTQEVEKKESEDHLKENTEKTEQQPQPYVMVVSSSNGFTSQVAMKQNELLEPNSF
Chain of SPIB (Q01892 whole entry): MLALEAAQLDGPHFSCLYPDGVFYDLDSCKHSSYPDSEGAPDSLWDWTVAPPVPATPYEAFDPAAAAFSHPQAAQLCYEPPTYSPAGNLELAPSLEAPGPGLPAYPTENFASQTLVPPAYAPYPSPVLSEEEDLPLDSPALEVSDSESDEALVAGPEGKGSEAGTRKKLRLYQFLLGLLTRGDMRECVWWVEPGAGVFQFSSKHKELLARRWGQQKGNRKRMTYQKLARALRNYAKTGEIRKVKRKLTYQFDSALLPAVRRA
Chain of ELF4 (Q99607 whole entry): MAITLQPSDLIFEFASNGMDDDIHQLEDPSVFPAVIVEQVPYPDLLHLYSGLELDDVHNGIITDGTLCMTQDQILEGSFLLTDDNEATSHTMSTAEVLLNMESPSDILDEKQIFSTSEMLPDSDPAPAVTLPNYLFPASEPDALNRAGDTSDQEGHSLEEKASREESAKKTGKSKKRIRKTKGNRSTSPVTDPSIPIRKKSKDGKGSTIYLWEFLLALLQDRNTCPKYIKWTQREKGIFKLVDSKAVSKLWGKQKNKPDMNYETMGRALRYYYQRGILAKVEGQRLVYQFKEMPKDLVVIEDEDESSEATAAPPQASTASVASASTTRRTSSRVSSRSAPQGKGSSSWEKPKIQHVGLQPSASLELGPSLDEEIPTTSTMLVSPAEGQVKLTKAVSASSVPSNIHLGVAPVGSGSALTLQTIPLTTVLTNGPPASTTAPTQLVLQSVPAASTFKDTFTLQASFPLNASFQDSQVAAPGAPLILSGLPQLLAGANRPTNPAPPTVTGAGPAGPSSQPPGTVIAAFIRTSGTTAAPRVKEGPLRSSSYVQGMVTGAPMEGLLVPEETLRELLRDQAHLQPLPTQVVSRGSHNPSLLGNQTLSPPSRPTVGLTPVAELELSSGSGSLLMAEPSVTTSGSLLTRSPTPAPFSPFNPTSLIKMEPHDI

For the sequence ACCCCT, the binding signal in the test with ELK1 is 1.07 fold enrichment (6-mer frequency, TF over GST control); with GABPA it was 1.04 fold enrichment (6-mer frequency, TF over GST control); in the test with ERG, 1.01 fold enrichment (6-mer frequency, TF over GST control); with ELF1, 1.16 fold enrichment (6-mer frequency, TF over GST control); with EHF, 1.09 fold enrichment (6-mer frequency, TF over GST control); with SPIB, 1.08 fold enrichment (6-mer frequency, TF over GST control). Moreover, the binding signal with ELK3 is 1.08 fold enrichment (6-mer frequency, TF over GST control); with SPIC, 1.05 fold enrichment (6-mer frequency, TF over GST control); with ELF4, 1.09 fold enrichment (6-mer frequency, TF over GST control).
